This is a sample that favours compounds with a hit; in the whole collection about 3.8% have one here.
HSF1 activator – increases HSF-1 driven luciferase reporter signal; NIH3T3-HGL HSF-1 luciferase reporter, MG132, 8 h; 100% = twice DMSO control signal; activation, % at 9 µM; 1.7% of 300,000 active;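 active = mean replicate activation of at least 50% with a set share of replicates each reaching 50%; inconclusive = only one of those two conditions met; inactive = mean below 50% and too few replicates reaching it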;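 note: 0% = median of the neutral control wells and 100% = twice that signal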
HSF1 inhib – HSF1 inhibition; NIH3T3-HGL HSE-luciferase, MG132-induced, luminescence 8 h; active compounds read low; activity change, negative = inhibition, % at 7.5 µM (by protocol); 0.77% of 300,000 active; AID 2098;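 active = more than half of replicate wells show activity change below -50%, luminescence cut by over half; inconclusive = some wells, but at most half, below -50%; inactive = no replicate well below -50%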;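 note: luciferase reports HSF-1 transcriptional activity via heat shock element; 0% = median of DMSO wells and -100% = zero luminescence signal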
Wnt act – activates Wnt/beta-catenin signaling in a reporter cell assay | 1.2% of 300,000 active | activation, % at 9.35 µM | activator, plate reader; in the data active = activation above about 30%, passing the limit was not always enough; inconclusive = no clear call, values can overlap the other calls;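 note: 0% = neutral control wells and 100% = positive control wells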
esBAF inh – blocks esBAF chromatin remodeling in mouse ES cells | Bmi1-luciferase knock-in reporter, 24 h; 100% = twice the neutral-well signal | reporter increase, % at 12.5 µM | 2% of 350,000 active | AID 602393; in the data active = activation above about 40%; inconclusive = no clear call, values can overlap the other calls;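 note: 0% = median of the plate's neutral control wells and 100% = double that signal; a rise in the Bmi1 reporter signal indicates esBAF inhibition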
MITF TRPM1 HTS – MITF TRPM1 promoter activation in melanoma cells; SK-MEL-5 TRPM1-promoter luciferase, 24 h; % of positive control, neutral wells = 0; activation, % at 12.5 µM; 0.75% of 300,000 active; AID 588334;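 active = mean activation of at least 80% with every replicate also reaching 80%; inconclusive = mean reaches 80% but some replicate falls short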;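 note: 0% = neutral control wells and 100% = parthenolide positive control wells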
Starred values were filed as active, the others as inactive; ? = inconclusive; · = no result given.

SMILES | HSF1 activator | HSF1 inhib | Wnt act | esBAF inh | MITF TRPM1 HTS
O=C(c1ccc(Cl)cc1)N1CCn2c1nc1ccccc12 | 35 | -1 | 2 | 49* | 62
CO[C@H]1CN(C)C(=O)c2ccc(NS(C)(=O)=O)cc2OC[C@@H](C)NC[C@@H]1C | · | · | · | -5 | ·
O=C(Cc1ccncc1)N[C@@H]1CC[C@@H](CCn2cc(-c3ccccc3F)nn2)O[C@@H]1CO | · | · | · | 0 | ·
C[C@@H]1CCCCO[C@H](CN(C)C(=O)Nc2ccc3c(c2)OCO3)[C@@H](C)CN([C@@H](C)CO)C(=O)c2cc(NS(C)(=O)=O)ccc2O1 | · | · | · | 3 | ·
CC=Cc1ccc2n(c1=O)C[C@H]1[C@H](CO)[C@@H](C(=O)NCCC)[C@@H]2N1Cc1nccs1 (mixture of isomers) | · | · | · | -1 | ·
C[C@H](NC(=O)[C@H]1[C@H](CO)[C@H]2Cn3c(ccc(-c4cccnc4)c3=O)[C@H]2N1C)c1ccccc1 | · | · | · | -1 | ·
O=C(CSc1nc2cc(Cl)ccc2c(=O)n1Cc1ccco1)Nc1ccc(S(=O)(=O)N2CCOCC2)cc1 | 79* | 41 | -1 | · | 4
Cc1ccc(S(=O)(=O)N/N=C/c2c(C)nn(-c3ccccc3)c2C)cc1 | -65 | -54* | · | -6 | -11
COC(=O)c1sccc1NC(=O)Nc1cccc(C)c1 | 25 | 9 | 12 | 95* | 19
O=C(c1ccccc1)N1CCc2ccccc21 | -8 | -5 | · | · | -2
Cc1csc(NC(=O)c2ccc(N3CCCC3=O)cc2)n1 | -34 | -26 | 35* | · | -41
O=C(Nc1ncc([N+](=O)[O-])s1)c1cccc([N+](=O)[O-])c1 | 35 | 9 | 38* | -58 | -5
CN(Cc1ccccc1)S(=O)(=O)c1ccc(Cl)c(C(=O)NCCCN2CCOCC2)c1 | 1 | -1 | 57* | -2 | -3
C[C@H](CO)N1C[C@H](C)[C@@H](CN(C)C(=O)C2CCCCC2)Oc2cc(-c3ccncc3)ccc2S1(=O)=O | · | · | · | -3 | ·
CC(=O)C1=C(O)C(=O)N(c2ccccn2)C1c1ccc(C)cc1 (configuration not stated) | 11 | 7 | 8 | -5 | 4
O=C(C[C@@H]1CC[C@H]2[C@@H](COC[C@H](O)CN2CC2CCOCC2)O1)NCC1CC1 | · | · | · | 0 | ·
CSc1ccc(Cl)c(C(=O)OCC(=O)N(C)CCC#N)c1 | 59* | 19 | -1 | · | 1
Cc1nc2ccc(Br)cc2c(=O)n1Cc1cccs1 | 54* | 13 | 5 | · | 10
O=C(O)c1ccccc1NN=C1CCCCC1 | 4 | 1 | 4 | 83* | 12
C/C(=N/NC(=O)c1ccco1)c1ccc(NC(=O)c2ccc(Br)o2)cc1 | ? | 26 | 17 | 47* | 71
O=Nc1c(-c2c(O)[nH]c3cc(Br)ccc23)[nH]c2ccccc12 | 18 | 14 | 77* | 111* | 8
COC(=O)C[C@H]1C[C@H]2c3cc(NS(=O)(=O)c4cccc(OC)c4)ccc3O[C@H]2[C@H](CO)O1 | · | · | · | 2 | ·
CC(=O)N(C)C[C@H]1Oc2cc(Br)ccc2S(=O)(=O)N([C@H](C)CO)C[C@H]1C | · | · | · | 0 | ·
Cc1noc(C)c1NC(=O)Nc1cccc2c1O[C@@H](CN(C)C(=O)Nc1ccc(F)cc1)[C@H](C)CN([C@@H](C)CO)C2=O | · | · | · | 2 | ·
CCC(=O)N1C[C@H](C)[C@@H](OC)CN(C)C(=O)c2cc(NC(=O)COC)ccc2OC[C@@H]1C | · | · | · | -1 | ·
SMILES | HSF1 activator | HSF1 inhib | Wnt act | esBAF inh | MITF TRPM1 HTS
Cc1nn(-c2ccccc2)c(C)c1Cc1ccc(O)cc1 | 35 | 21 | 8 | 88* | 66
COc1ccc(S(=O)(=O)Nc2ccc3c(c2)C(=O)N([C@H](C)CO)C[C@H](C)[C@H](CN(C)S(=O)(=O)c2ccc(OC)cc2)OCCCC[C@H](C)O3)cc1 | · | · | · | 6 | ·
COc1cc(OC)cc(C(=O)Nc2ccc(-c3nc4ccccc4o3)cc2)c1 | -2 | 2 | · | 14 | -6
C(#Cc1ccc2c(c1)COc1c3ccccc3nn1-2)c1ccccc1 | 43 | 23 | 32* | 63* | 100*
CC(C)NC(=O)N(C)C[C@@H]1Oc2ccc(NS(=O)(=O)c3ccc(F)cc3)cc2CC(=O)N([C@@H](C)CO)C[C@@H]1C | · | · | · | -1 | ·
CSc1ncccc1C(=O)OCC(=O)c1ccc(C)s1 | · | · | 16 | 58* | 10
O=C(N[C@@H]1CC[C@@H](CCNS(=O)(=O)c2ccc(F)cc2)O[C@@H]1CO)C1CCCC1 | · | · | · | -4 | ·
O=C(Nc1ccc2c(c1)Cc1ccccc1-2)c1cccnc1 | 39 | 28 | 15 | 64* | ?
CCOc1ccccc1N1Cc2ccccc2C1 | 6 | -2 | -10 | -4 | -8
Cc1nc2ccccc2n1/N=C/c1ccc([N+](=O)[O-])o1 | 77* | 41 | 0 | · | -10
C[C@@H]1CN([C@H](C)CO)S(=O)(=O)c2ccc(C#CC3CC3)cc2O[C@H]1CN(C)C(=O)CC1CC1 | · | · | · | 5 | ·
COC(=O)C1CCN(C(=O)c2oc3c(Cl)cc(C)cc3c2C)CC1 | 33 | 23 | 47* | 26 | 45
N#Cc1cc(C(=O)c2ccccc2O)cn(-c2ccc(Cl)cc2)c1=O | 8 | -1 | -11 | · | -1
COc1ccccc1CN1[C@@H]2CN(C(=O)C3CCC3)c3ccccc3[C@@H]2[C@@H]1CO | · | · | · | 2 | ·
O=C(O)c1cccc(NN=C2c3ccccc3-c3ccccc32)c1 | 12 | 7 | 0 | · | 16
Cc1nc(N=Nc2ccc(O)cc2)n[nH]1 | 7 | 4 | 44* | 4 | 38
O=C(Nc1ccc2c(c1)OCO2)Nc1cnccn1 | 27 | -2 | · | ? | 54
O=C(C[C@@H]1CC[C@@H]2[C@H](COC[C@H](O)CN2C(=O)c2cnccn2)O1)NCc1ccccc1 | · | · | · | 2 | ·
COC(=O)c1cc(-c2ccc(OC)cc2)n[nH]1 | 20 | 6 | -2 | ? | 91*
O=S(=O)(/N=C(/Nc1cccc2ccccc12)c1ccccc1)c1ccc(F)cc1 | 52* | 8 | -15 | 5 | -2
CCC(C)n1c(SCC(=O)NC(=O)Nc2ccc3c(c2)OCCO3)nc2ccccc2c1=O (configuration not stated) | 54* | 24 | · | 2 | 0
O=C(COc1ccccc1Cl)NC(=O)NC1CCCC1 | · | · | · | 24 | 97*
COc1cccc(-c2cnc3c(c2)C(=O)N([C@H](C)CO)C[C@H](C)[C@H](CN(C)C(=O)CN(C)C)O3)c1 | · | · | · | -4 | ·
COCC(=O)Nc1ccc2c(c1)C(=O)N(C)C[C@H](OC)[C@H](C)CN(C(=O)Cc1ccccn1)[C@@H](C)CO2 | · | · | · | -4 | ·
COC(=O)CCN(C(=O)c1cccc([N+](=O)[O-])c1)c1ccccn1 | 13 | -3 | -1 | · | -2
COc1ccc(OC)c2sc(N3CCCCC3)nc12 | 20 | 9 | 24 | 46* | ·

High-throughput results: PubChem BioAssay, Broad Institute
